For 16 molecules, growth results are on record in PubChem BioAssay (NCI).

Test systems include T-47D breast; BT-549 breast; MDA-MB-435 melanoma; SW-620 colon; MCF7 breast; HCT-116 colon; HCC-2998 colon; KM12 colon.
Test in all cases: NCI-60 one-dose screen, 48 h (100 = growth as untreated, 0 = no growth, -100 = all killed)
Common to all, as to conditions: 10 µM unless noted

This is part of a sample that, as a whole, favours compounds with a hit. Of some 83,000 tested, about 20% had one in any assay.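 For each line, cells grew in 96-well plates with the test compound present at a single concentration for 48 hours.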 Unmarked numbers belong to inactive results. Activity calls are given as the source filed them. The calls were made as follows: active = growth percent below 10; inactive = the rest.

`COc1ccc2nc(-c3ccc(Cl)cc3)cc(-c3nnc(SCC(=O)Nc4ccc(C(C)=O)cc4)n3-c3ccccc3)c2c1`: the growth with T-47D breast is 87.2%; in the assay on BT-549 breast it was 87.5%; in the assay with MDA-MB-435 melanoma, 100%; in the assay with SW-620 colon it was 108%; in the assay on MCF7 breast, 100%; in the assay with HCT-116 colon, 100%. For the same molecule, the growth is 97.7% with HCC-2998 colon and 95.3% in the assay with KM12 colon.

For the molecule `Cc1ccc(C(NC(=O)c2ccccc2)c2ccc3cccnc3c2O)cc1` (stereo not drawn), the growth was 25.1% in the assay with T-47D breast; 25.5% in the assay with BT-549 breast; 30% with MDA-MB-435 melanoma; 31.3% in the assay with SW-620 colon; 24.8% in the assay with MCF7 breast; 22.8% with HCT-116 colon. The growth with HCC-2998 colon was 30.7%; with KM12 colon, 26.5%.

Regarding `O=C(/C=C/c1c(-c2ccccc2)[nH]c2ccccc12)S(=O)(=O)c1ccccc1`, the growth is 29.4% in the assay on T-47D breast; 87.9% with BT-549 breast; 9.36% (active) in the assay with MDA-MB-435 melanoma; 39.8% in the assay on SW-620 colon; 43.3% in the assay on MCF7 breast; 46.1% in the assay on HCT-116 colon. The results for the growth in the assay with HCC-2998 colon and in the assay on KM12 colon were 60.7% and 36.3%, respectively.

Consider `O=C(COc1ccc(/C=C2\Oc3ccc4ccccc4c3C2=O)cc1)c1ccc(Cl)cc1`, for which the growth in the assay on T-47D breast is 79.4%; with BT-549 breast, 24.7%; in the assay with MDA-MB-435 melanoma it was 101%; in the assay with SW-620 colon, 103%; with MCF7 breast, 58.5%; in the assay with HCT-116 colon, 96.7%. Moreover, the growth in the assay with HCC-2998 colon was 134%; in the assay with KM12 colon it was 99.5%.

For `CC(C)Sc1nc(-c2ccc(Br)cc2)c(C#N)c(N2CCCCC2)n1`, the growth is 94.3% in the assay on T-47D breast; 109% in the assay with BT-549 breast; 95.7% with MDA-MB-435 melanoma; 102% with SW-620 colon; 93.1% with MCF7 breast; 100% with HCT-116 colon. The growth is 121% with HCC-2998 colon and 95.9% in the assay with KM12 colon.

For the molecule `O=Cc1ncc(-c2ccc(C(F)(F)F)cc2)c(NC2CCCCCC2)n1`, the growth in the assay on T-47D breast is -19% [100 µM] (active); with BT-549 breast, -93.4% [100 µM] (active); in the assay with MDA-MB-435 melanoma, -88.1% [100 µM] (active); in the assay with SW-620 colon it was -44.4% [100 µM] (active); with MCF7 breast, -86.3% [100 µM] (active); with HCT-116 colon, -94.3% [100 µM] (active). Besides, the results for the growth in the assay on HCC-2998 colon and in the assay on KM12 colon were -74.4% [100 µM] (active) and -87.6% [100 µM] (active), respectively.

Consider `Cc1onc(-c2ccccc2Cl)c1C(=O)N[C@@H]1C(=O)N2[C@@H]1SC(C)(C)[C@@H]2C(=O)O`, for which the growth in the assay on T-47D breast is 98.1%; in the assay with BT-549 breast it was 100%; in the assay on MDA-MB-435 melanoma it was 107%; with SW-620 colon it was 110%; in the assay on MCF7 breast, 101%; in the assay with HCT-116 colon, 101%. The growth in the assay on HCC-2998 colon is 99.6%; in the assay on KM12 colon, 108%.

For the molecule `CC(=O)OC1Oc2cc(C)c(C)cc2-c2oc(=O)c(-c3ccccc3)cc21` (stereo not drawn), the growth in the assay on T-47D breast is 43.8%; in the assay on BT-549 breast, 24.9%; with MDA-MB-435 melanoma, -19.6% (active); in the assay with SW-620 colon, 16.3%; in the assay on MCF7 breast, 10.9%; in the assay with HCT-116 colon, 14%. Besides, the values for the growth with HCC-2998 colon and with KM12 colon were 41.4% and 7.26% (active), respectively.

For `CCC(=O)Nc1cc2c(cc1Cl)-c1ccccc1C2`, the growth with T-47D breast is 85.2%; in the assay with BT-549 breast it was 86.1%; in the assay with MDA-MB-435 melanoma, 113%; in the assay on SW-620 colon, 101%; with MCF7 breast it was 95.2%; in the assay with HCT-116 colon, 99.2%. Besides, the growth is 87% with HCC-2998 colon and 95.2% in the assay with KM12 colon.

As to `O=C(Oc1cccc2ccccc12)c1ccccc1C(=O)c1ccccc1`, the growth in the assay on T-47D breast is 87.4%; in the assay on BT-549 breast, 99.7%; in the assay with MDA-MB-435 melanoma, 73.5%; in the assay with SW-620 colon, 99.4%; with MCF7 breast it was 109%; in the assay on HCT-116 colon, 82%. Also, the growth is 103% in the assay on HCC-2998 colon and 92.2% in the assay with KM12 colon.

For the molecule `FC(F)(F)c1ccc(-c2cnc(-c3nn[nH]n3)nc2NC2CCCCCC2)cc1`, the growth with T-47D breast is 46.9% [50 µM]; with BT-549 breast, 50.8% [50 µM]; with MDA-MB-435 melanoma it was 43.1% [50 µM]; in the assay on SW-620 colon, 41.2% [50 µM]; in the assay on MCF7 breast it was 50.4% [50 µM]; in the assay on HCT-116 colon it was 33.3% [50 µM]. Also, the growth with HCC-2998 colon was 60.6% [50 µM]; in the assay with KM12 colon, 41.5% [50 µM].

Consider `Cc1cc2ccccn2c1C(=O)c1ccc(C(=O)c2ccccc2)cc1`, for which the growth was 77.3% with T-47D breast; 92.5% in the assay with BT-549 breast; 91.3% in the assay with MDA-MB-435 melanoma; 84.2% in the assay on SW-620 colon; 96.5% in the assay on MCF7 breast; 88.7% with HCT-116 colon. Moreover, the growth was 83.8% in the assay on HCC-2998 colon and 113% with KM12 colon.

In the case of `C/C(=C\CCc1ccoc1)CC/C=C(\C)CCCN1CCSCC1`, the growth is 60.9% with T-47D breast; 77.7% with BT-549 breast; 91.1% with MDA-MB-435 melanoma; 86.1% in the assay on SW-620 colon; 43.2% in the assay on MCF7 breast; 53.8% in the assay with HCT-116 colon. Further, the growth was 74.6% with HCC-2998 colon and 81% in the assay on KM12 colon.

For the molecule `Cc1[nH]cnc1/C=C1\SC(N2CCCCC2)=NC1=O`, the growth with T-47D breast was 104%; with BT-549 breast it was 105%; with MDA-MB-435 melanoma, 108%; in the assay on SW-620 colon, 107%; in the assay on MCF7 breast, 108%; with HCT-116 colon it was 106%. The figures for the growth in the assay on HCC-2998 colon and in the assay with KM12 colon were 101% and 114%, respectively.

In the case of `O=C(Nc1ccccc1)c1cc(-n2cnc([N+](=O)[O-])c2)cc(-n2cnc([N+](=O)[O-])c2)n1`, the growth was 107% in the assay on T-47D breast; 113% in the assay with BT-549 breast; 122% in the assay with MDA-MB-435 melanoma; 99.7% in the assay on SW-620 colon; 116% with MCF7 breast; 103% with HCT-116 colon. Besides, the results for the growth in the assay with HCC-2998 colon and with KM12 colon were 65.2% and 94.1%, respectively.

With `Cn1cc(NC(=O)Nc2cc(C(=O)O)n(C)c2)cc1C(=O)O`, the growth in the assay on T-47D breast was 107%; in the assay on BT-549 breast it was 125%; in the assay on MDA-MB-435 melanoma, 115%; with SW-620 colon it was 96.3%; in the assay on MCF7 breast, 116%; in the assay with HCT-116 colon, 102%. For the same molecule, the results for the growth in the assay on HCC-2998 colon and in the assay with KM12 colon were 107% and 98.6%, respectively.
